Results filed as inconclusive are left out. Active and inactive are the calls of the source. Rule for the calls, unless noted: active = hit-call score of the fitted dose curve at least 0.9, where 1 is the maximum; inactive = score below 0.9.
Key:
[1] = biological target: Paired box protein Pax-6 (Homo sapiens) (UniProt P26367); experiment: ATG_Pax6_CIS: Attagene CIS-FACTORIAL HepG2 Assay for human Paired Box 6 (PAX6) (AID 2282956); settings: HepG2 CIS-FACTORIAL PAX6 reporter transcription, RNA readout; actives raise or lower the signal
Chain of Paired box protein Pax-6 (Homo sapiens) (P26367 whole entry, looked up): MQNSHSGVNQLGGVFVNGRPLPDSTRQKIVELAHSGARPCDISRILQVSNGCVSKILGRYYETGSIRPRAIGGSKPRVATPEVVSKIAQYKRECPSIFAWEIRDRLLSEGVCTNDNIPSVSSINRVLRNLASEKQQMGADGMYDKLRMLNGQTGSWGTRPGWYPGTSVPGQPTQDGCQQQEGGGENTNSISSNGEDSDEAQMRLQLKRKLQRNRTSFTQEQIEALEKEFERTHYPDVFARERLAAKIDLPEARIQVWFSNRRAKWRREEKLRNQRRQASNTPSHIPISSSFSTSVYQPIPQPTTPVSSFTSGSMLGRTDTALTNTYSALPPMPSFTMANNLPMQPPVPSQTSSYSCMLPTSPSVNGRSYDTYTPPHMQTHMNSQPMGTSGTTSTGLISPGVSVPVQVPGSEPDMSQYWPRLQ
Procedure, shortened: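 Fluorescent RT-PCR products separated by capillary electrophoresis report PAX6-linked promoter mRNA in HepG2 cells 24 h post-dose. Curves fitted bidirectionally, DMSO as negative control.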

[2] = ATG_PXRE_CIS: Attagene CIS-FACTORIAL HepG2 Assay for human Pregnane X Receptor Element (PXRE) (AID 2282957); settings: HepG2 Attagene CIS-FACTORIAL PXRE reporter, mRNA; actives raise or lower the signal
Procedure, shortened: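 After a 24 h chemical incubation, total RNA from transfected HepG2 cells was reverse-transcribed and reporter cDNA amplified, FAM-labeled, HpaI-digested and sized by capillary electrophoresis. DMSO served as baseline for bidirectional curve fitting.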

[3] = ATG_PPRE_CIS: Attagene CIS-FACTORIAL HepG2 Assay for human Peroxisome Proliferator-activated Response Element (PPRE) (AID 2282958); settings: HepG2 PPRE cis-element reporter, Attagene transcription factor profiling; actives raise or lower the signal
Procedure, shortened: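 PPRE activity in HepG2: transient cis-reporter transfection, 24 h compound incubation, reporter mRNA by RT-PCR and CE fluorescence; gain/loss fitted against DMSO.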

[4] = ATG_RORE_CIS: Attagene CIS-FACTORIAL HepG2 Assay for human RAR-related Orphan Receptor Element (RORE) (AID 2282959); settings: HepG2 Attagene cis-factorial RORE reporter, mRNA; actives raise or lower the signal
Procedure, shortened: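 A 24-hour exposure of transfected HepG2 hepatoma cells precedes RNA isolation and reporter RT-PCR. Labeled products are digested with HpaI and resolved by capillary electrophoresis, with gain or loss of signal scored relative to DMSO.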

[5] = ATG_Sox_CIS: Attagene CIS-FACTORIAL HepG2 Assay for human SRY-box transcription factor (SOX) (AID 2282960); settings: HepG2 Attagene cis-factorial SOX reporter, mRNA; actives raise or lower the signal
Procedure, shortened: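 HepG2, cis reporter units, 24 h exposure. Reporter mRNA: RT-PCR → FAM labelling → HpaI → CE fluorescence. Bidirectional fit vs DMSO.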

[6] = biological target: Transcription factor Sp1 (Homo sapiens) (UniProt P08047); experiment: ATG_Sp1_CIS: Attagene CIS-FACTORIAL HepG2 Assay for human Specificity Protein 1 (Sp1) (AID 2282961); settings: HepG2 Sp1 cis-reporter transcription, actives raise or lower the signal
Chain of Transcription factor Sp1 (Homo sapiens) (P08047 whole entry, looked up, the tested form may be a part): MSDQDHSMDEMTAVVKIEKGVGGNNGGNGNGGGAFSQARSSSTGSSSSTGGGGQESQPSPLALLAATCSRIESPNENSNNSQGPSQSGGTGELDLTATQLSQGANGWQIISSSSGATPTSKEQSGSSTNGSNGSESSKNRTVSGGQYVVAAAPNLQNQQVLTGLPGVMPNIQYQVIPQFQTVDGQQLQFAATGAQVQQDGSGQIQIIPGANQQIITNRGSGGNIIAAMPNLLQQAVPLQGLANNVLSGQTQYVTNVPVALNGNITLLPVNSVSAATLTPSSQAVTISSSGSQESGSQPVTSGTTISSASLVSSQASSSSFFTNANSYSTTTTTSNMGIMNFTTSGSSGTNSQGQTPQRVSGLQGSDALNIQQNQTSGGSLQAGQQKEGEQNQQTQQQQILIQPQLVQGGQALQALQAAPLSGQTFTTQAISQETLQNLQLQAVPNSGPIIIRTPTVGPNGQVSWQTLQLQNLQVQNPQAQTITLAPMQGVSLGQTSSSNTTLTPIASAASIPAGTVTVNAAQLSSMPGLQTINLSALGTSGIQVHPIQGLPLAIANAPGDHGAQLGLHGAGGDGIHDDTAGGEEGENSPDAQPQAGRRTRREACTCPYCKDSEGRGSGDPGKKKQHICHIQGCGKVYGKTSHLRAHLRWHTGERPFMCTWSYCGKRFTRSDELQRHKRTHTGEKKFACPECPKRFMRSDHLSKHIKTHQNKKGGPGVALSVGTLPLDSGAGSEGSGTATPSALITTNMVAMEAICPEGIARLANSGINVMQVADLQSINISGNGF
Procedure, shortened: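 Liver-derived HepG2 cells, cis-element reporter library, 24 h treatment; RNA isolated, cDNA amplified with reporter-specific primers, FAM-labeled fragments sized on capillary analyzer. DMSO baseline, bidirectional curve fit.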

[7] = ATG_SREBP_CIS: Attagene CIS-FACTORIAL HepG2 Assay for human Sterol Regulatory Element Binding (SREBP) (AID 2282962); settings: HepG2 Attagene cis-factorial SREBP reporter, mRNA; actives raise or lower the signal
Procedure, shortened: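 Endogenous factor activity is measured in HepG2 through multiplexed reporter units under cis-element control. Following a 24 h incubation, reporter transcripts are reverse-transcribed, PCR-amplified and sized by capillary electrophoresis; activity is fitted in both directions relative to DMSO.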

[8] = biological target: Signal transducer and activator of transcription 3 (Homo sapiens) (UniProt P40763); experiment: ATG_STAT3_CIS: Attagene CIS-FACTORIAL HepG2 Assay for human Signal Transducer and Activator of Transcription 3 (STAT3) (AID 2282963); settings: HepG2, Attagene cis-factorial STAT3 reporter transcription; actives raise or lower the signal
Chain of Signal transducer and activator of transcription 3 (Homo sapiens) (P40763 whole entry, looked up, the tested form may be a part): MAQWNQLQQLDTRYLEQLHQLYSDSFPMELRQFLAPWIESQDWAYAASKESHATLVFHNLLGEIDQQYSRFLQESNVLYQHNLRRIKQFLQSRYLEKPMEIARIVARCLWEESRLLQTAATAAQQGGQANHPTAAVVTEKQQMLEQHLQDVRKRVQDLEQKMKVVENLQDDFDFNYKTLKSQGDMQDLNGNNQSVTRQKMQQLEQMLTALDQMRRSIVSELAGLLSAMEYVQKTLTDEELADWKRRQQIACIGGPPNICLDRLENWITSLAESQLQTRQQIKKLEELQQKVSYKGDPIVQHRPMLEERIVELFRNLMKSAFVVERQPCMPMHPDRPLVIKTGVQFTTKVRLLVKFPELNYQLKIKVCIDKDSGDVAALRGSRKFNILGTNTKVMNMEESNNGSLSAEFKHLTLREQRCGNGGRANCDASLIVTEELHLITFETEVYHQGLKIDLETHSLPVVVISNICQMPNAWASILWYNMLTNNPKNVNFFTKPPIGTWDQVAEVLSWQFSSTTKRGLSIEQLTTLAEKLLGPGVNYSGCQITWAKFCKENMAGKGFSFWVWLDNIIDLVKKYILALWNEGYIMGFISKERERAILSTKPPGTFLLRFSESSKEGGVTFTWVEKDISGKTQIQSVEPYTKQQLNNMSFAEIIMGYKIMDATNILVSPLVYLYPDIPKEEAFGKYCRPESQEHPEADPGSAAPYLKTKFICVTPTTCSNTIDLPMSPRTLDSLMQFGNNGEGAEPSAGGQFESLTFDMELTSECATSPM
Procedure, shortened: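 Fluorescence intensity of 6-FAM-labelled reporter fragments, separated by capillary electrophoresis after RT-PCR, gave the signal. Cells were HepG2 transfected with cis-element reporter units and treated 24 h; fitting was bidirectional relative to DMSO.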

[9] = ATG_TA_CIS: Attagene CIS-FACTORIAL HepG2 Assay for human TA Basal Promoter (AID 2282964); settings: HepG2 Attagene CIS-factorial TA basal promoter reporter; actives raise or lower the signal
Procedure, shortened: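 Transfected HepG2, 24 h compound exposure; RNA → RT-PCR → FAM primer extension → HpaI cut → CE fluorescence. Gain/loss-of-signal fitted against DMSO negative control. Background-control readout.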

[10] = ATG_TCF_b_cat_CIS: Attagene CIS-FACTORIAL HepG2 Assay for human T-Cell-Factor with beta-catenin (TCF/b-cat) (AID 2282965); settings: HepG2 TCF/beta-catenin cis-reporter transcription, actives raise or lower the signal
Procedure, shortened: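 HepG2, transient MRTU transfection, cis-element-driven reporters (endogenous TFs). 24 h compound exposure. Readout: reporter mRNA by RT-PCR + 6-FAM primer extension, HpaI digest, capillary electrophoresis. Gain/loss fit vs DMSO baseline.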

[11] = ATG_TAL_CIS: Attagene CIS-FACTORIAL HepG2 Assay for human TAL Basal Promoter (AID 2282966); settings: HepG2 Attagene cis-factorial TAL promoter reporter; actives raise or lower the signal;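 note: background control endpoint measuring basal TAL promoter reporter mRNA not a specific factor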
Procedure, shortened: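 Basal-promoter background-control endpoint from a multiplexed HepG2 reporter panel. Cells were exposed 24 h, then reporter mRNA was read by RT-PCR/CE fluorescence and fitted in both directions relative to DMSO.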

[12] = ATG_TGFb_CIS: Attagene CIS-FACTORIAL HepG2 Assay for human Transforming Growth Factor (TGF) (AID 2282967); settings: HepG2 Attagene CIS TGFb reporter, mRNA transcription; actives raise or lower the signal
Procedure, shortened: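 Readout: fluorescently labeled reporter cDNA fragments resolved by capillary electrophoresis after RT-PCR. Transfected HepG2 cells dosed for 24 h; endogenous TF activity at TGFB1-linked cis element; gain or loss fitted relative to DMSO.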

[13] = ATG_VDRE_CIS: Attagene CIS-FACTORIAL HepG2 Assay for human Vitamin D Receptor Element (VDRE) (AID 2282968); settings: HepG2 VDRE cis-reporter transcription, actives raise or lower the signal
Procedure, shortened: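 Compounds were applied for 24 h to HepG2 cells transfected with promoter-regulated reporter units. Total RNA was reverse-transcribed, and reporter amplicons were fluorescently labelled and sized by capillary electrophoresis.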

[14] = biological target: Estrogen receptor (Homo sapiens) (UniProt P03372); experiment: ATG_ERa_TRANS: Attagene TRANS-FACTORIAL HepG2 Assay for human Estrogen Receptor alpha (ERa) (AID 2282970; active = hit-call score of the fitted dose curve at least 0.9, where 1 is the maximum); settings: HepG2 Attagene TRANS ERa GAL4 reporter, mRNA
Chain of Estrogen receptor (Homo sapiens) (P03372 whole entry, looked up, the tested form may be a part): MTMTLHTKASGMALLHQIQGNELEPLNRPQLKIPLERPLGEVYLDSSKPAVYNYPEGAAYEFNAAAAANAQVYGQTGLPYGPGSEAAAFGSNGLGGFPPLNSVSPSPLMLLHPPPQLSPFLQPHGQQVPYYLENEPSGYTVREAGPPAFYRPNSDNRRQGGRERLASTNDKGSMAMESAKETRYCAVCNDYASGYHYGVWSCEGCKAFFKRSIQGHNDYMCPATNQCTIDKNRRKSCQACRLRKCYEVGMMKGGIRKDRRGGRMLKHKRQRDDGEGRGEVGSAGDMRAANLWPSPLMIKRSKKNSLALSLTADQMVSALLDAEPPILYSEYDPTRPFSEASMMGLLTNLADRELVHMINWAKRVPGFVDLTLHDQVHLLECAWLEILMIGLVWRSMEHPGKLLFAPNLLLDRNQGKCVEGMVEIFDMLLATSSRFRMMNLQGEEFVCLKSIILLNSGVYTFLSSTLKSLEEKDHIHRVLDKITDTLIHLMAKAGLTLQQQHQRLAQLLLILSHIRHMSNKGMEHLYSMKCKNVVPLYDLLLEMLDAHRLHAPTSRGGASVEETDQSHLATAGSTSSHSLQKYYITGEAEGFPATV
Procedure, shortened: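 Gal4-fusion ERa transactivation, measured as reporter transcript level in transiently transfected HepG2 cells. Exposure 24 h; RT-PCR plus capillary electrophoresis with fluorescence detection.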

[15] = biological target: X-box-binding protein 1 (Homo sapiens) (UniProt P17861); experiment: ATG_Xbp1_CIS: Attagene CIS-FACTORIAL HepG2 Assay for human X-box Binding Protein 1 (XBP1) (AID 2282972); settings: HepG2 XBP1 cis-element reporter, Attagene multiplex; actives raise or lower the signal
Chain of X-box-binding protein 1 (Homo sapiens) (P17861 whole entry, looked up): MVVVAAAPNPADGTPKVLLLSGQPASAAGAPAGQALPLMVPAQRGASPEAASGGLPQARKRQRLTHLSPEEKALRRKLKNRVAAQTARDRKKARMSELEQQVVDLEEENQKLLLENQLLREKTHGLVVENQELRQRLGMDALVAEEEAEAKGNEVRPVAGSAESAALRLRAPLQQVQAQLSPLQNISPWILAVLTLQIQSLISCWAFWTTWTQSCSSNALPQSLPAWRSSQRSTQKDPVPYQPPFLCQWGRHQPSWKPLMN
Procedure, shortened: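 Multiplexed cis-reporter readout in transfected HepG2 liver cells. Exposure lasted 24 hours. Activity in either direction was fitted against DMSO as negative control and baseline.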

[16] = ATG_M_19_TRANS: Attagene TRANS-FACTORIAL HepG2 Assay for M19 Transcription Factor (Internal Marker) (AID 2282974; active = hit-call score of the fitted dose curve at least 0.9, where 1 is the maximum); settings: HepG2 Attagene TRANS-FACTORIAL M19 internal marker reporter
Procedure, shortened: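 Transfected HepG2 (GAL4-UAS MRTUs), 24 h compound, TriZol RNA, DNase-treated RT, reporter PCR, FAM label, HpaI digest, CE fluorescence; gain vs DMSO.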

[17] = ATG_GAL4_TRANS: Attagene TRANS-FACTORIAL HepG2 Assay for GAL4 (Internal Marker) (AID 2282976; active = hit-call score of the fitted dose curve at least 0.9, where 1 is the maximum); settings: HepG2 Attagene TRANS GAL4 internal marker reporter
Procedure, shortened: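 Background-control readout: GAL4-UAS reporter transcript in transiently transfected HepG2 cells after 24 h compound exposure. Measured by RT-PCR, 6-FAM primer extension, HpaI digest and capillary electrophoresis; gain-of-signal fit versus DMSO.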

[18] = biological target: Estrogen-related receptor gamma (Homo sapiens) (UniProt P62508); experiment: ATG_ERRg_TRANS: Attagene TRANS-FACTORIAL HepG2 Assay for human Estrogen-Related Receptor gamma (ERRg) (AID 2282977; active = hit-call score of the fitted dose curve at least 0.9, where 1 is the maximum;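 note: hits increase reporter signal over DMSO so potencies reflect activators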); settings: HepG2 Attagene TRANS reporter, ERRg transactivation
Chain of Estrogen-related receptor gamma (Homo sapiens) (P62508 whole entry, looked up, the tested form may be a part): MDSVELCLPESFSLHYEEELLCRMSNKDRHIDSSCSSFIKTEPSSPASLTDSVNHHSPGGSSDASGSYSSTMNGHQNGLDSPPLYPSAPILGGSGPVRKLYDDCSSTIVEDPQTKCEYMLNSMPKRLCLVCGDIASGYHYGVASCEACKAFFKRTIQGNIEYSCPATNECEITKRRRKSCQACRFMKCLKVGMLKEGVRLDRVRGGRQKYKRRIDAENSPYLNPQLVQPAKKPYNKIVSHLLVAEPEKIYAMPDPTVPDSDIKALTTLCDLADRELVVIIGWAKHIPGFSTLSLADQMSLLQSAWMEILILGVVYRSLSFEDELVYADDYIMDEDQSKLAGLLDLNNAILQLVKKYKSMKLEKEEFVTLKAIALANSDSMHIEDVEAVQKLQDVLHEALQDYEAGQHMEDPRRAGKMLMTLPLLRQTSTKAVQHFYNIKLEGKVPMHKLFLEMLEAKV
Procedure, shortened: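 Induction of reporter transcripts through a chimeric NR-Gal4 protein is quantified in transfected human HepG2 liver cells after 24 h chemical exposure, using RT-PCR with capillary electrophoresis detection and DMSO as baseline.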

[19] = biological target: Nuclear receptor subfamily 1 group I member 3 (Homo sapiens) (UniProt Q14994); experiment: ATG_CAR_TRANS: Attagene TRANS-FACTORIAL HepG2 Assay for human Constitutive Androstane Receptor (CAR) (AID 2282969; active = hit-call score of the fitted dose curve at least 0.9, where 1 is the maximum;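 note: activators raise reporter mRNA above DMSO so AC50 marks induction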); settings: HepG2 Attagene TRANS-FACTORIAL CAR reporter
Chain of Nuclear receptor subfamily 1 group I member 3 (Homo sapiens) (Q14994 whole entry, looked up, the tested form may be a part): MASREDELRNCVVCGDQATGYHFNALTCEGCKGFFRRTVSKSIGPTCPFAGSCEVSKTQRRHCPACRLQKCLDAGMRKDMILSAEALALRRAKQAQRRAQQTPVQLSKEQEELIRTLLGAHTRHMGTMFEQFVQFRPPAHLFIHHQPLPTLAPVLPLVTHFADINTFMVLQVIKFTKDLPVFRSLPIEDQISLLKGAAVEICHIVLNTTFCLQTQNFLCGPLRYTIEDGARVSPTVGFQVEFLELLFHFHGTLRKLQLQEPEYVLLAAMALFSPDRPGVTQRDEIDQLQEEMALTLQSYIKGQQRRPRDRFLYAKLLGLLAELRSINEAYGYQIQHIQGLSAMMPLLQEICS
Procedure, shortened: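 Transiently transfected HepG2, multiplex TRANS reporters (CAR-Gal4 chimera driving GAL4-UAS reporter). 24 h dosing. Readout: reporter transcript by RT-PCR + capillary electrophoresis, fluorescence intensity; positive direction vs DMSO.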

Measured: AC50

CCCCCCCCC(=O)OCC
not listed: [19]
inactive: all other assays above

C=C(C)C(=O)OCC(C)C
not listed: [16] | [18] | [19]
inactive: all other assays above

[Cl][Bi]([Cl])([c]1ccccc1)([c]1ccccc1)[c]1ccccc1
active: [1] 5.48 µM | [5] 5.6 µM | [10] 5.75 µM | [14] 2.74 µM | [15] 6.04 µM
not listed: [17] | [18]
inactive: all other assays above

O=C1CCCCCN1SSN1CCCCCC1=O
active: [1] 156 µM | [5] 183 µM | [6] 167 µM | [7] 161 µM | [15] 187 µM
not listed: [16]
inactive: all other assays above

O=S(=O)(O)c1ccccc1C=Cc1ccc(-c2ccc(C=Cc3ccccc3S(=O)(=O)O)cc2)cc1
active: [11] 32.4 µM | [12] 57.8 µM
not listed: [17] | [18] | [19]
inactive: all other assays above

CCN(CC#N)c1cccc(C)c1
active: [2] 45.3 µM
not listed: [16] | [17] | [18]
inactive: all other assays above

COC(=O)c1c(C)cc(O)c(C)c1O
active: [14] 38.7 µM
not listed: [16] | [18] | [19]
inactive: all other assays above

CCc1c(C(=O)O)c(=O)cnn1-c1ccc(Cl)cc1
active: [2] 52.3 µM
not listed: [19]
inactive: all other assays above

From PubChem BioAssay (EPA / NIEHS)
